Measured values published in the supplement of paper PMC13380429.

test system: Vero E6 infected with SARS-CoV-2; assay: SARS-CoV-2 infection rate relative to infected DMSO; higher = more infection, active = 60 or less; conditions: 24 h

SMILES	SARS-CoV-2 infection rate
C[C@@]1(O)[C@H](O)[C@@H](CO)O[C@H]1n1cnc2c(NC3CCCC3)nc(Cl)nc21 (10 µM)	102% (inactive)
C[C@@H](CN1CC(=O)NC(=O)C1)N1CC(=O)NC(=O)C1 [dexrazoxane] (10 µM)	97% (inactive)
Cn1c(N2CCCCS2(=O)=O)nc(C(=O)NCc2ccc(F)cc2)c(O)c1=O (10 µM)	104% (inactive)
O=C(CCCCC(=O)Nc1c(I)cc(I)c(C(=O)O)c1I)Nc1c(I)cc(I)c(C(=O)O)c1I [iodipamide] (10 µM)	93% (inactive)
Oc1c(I)cc(Cl)c2cccnc12 [clioquinol] (10 µM)	90% (inactive)
Cc1ccc(C(=O)Nc2ccc(Oc3cc4cnn(C)c4cc3-c3cn[nH]c3)c(F)c2)c(=O)n1-c1ccc(F)cc1 (0.833333 µM)	106% (inactive)
CC(=O)[C@]1(O)Cc2c(O)c3c(c(O)c2[C@@H](O[C@H]2C[C@H](N)[C@H](O)[C@H](C)O2)C1)C(=O)c1ccccc1C3=O [idarubicin] (0.833333 µM)	106% (inactive)
CN1C(=O)CC(C)(c2ccccc2)C1=O (stereo not given) [methsuximide] (10 µM)	110% (inactive)
Oc1ccc(C2CNCCc3c2cc(O)c(O)c3Cl)cc1 (stereo not given) [fenoldopam] (10 µM)	95% (inactive)
NC[C@H]1O[C@H](O[C@H]2[C@H](O)[C@@H](O[C@H]3O[C@H](CO)[C@@H](O)[C@H](N)[C@H]3O)[C@H](N)C[C@@H]2N)[C@H](N)[C@@H](O)[C@@H]1O [bekanamycin] (10 µM)	103% (inactive)
